PNC inhibitor: High Content Assay for Compounds that inhibit the Assembly of the Perinucleolar Compartment; PC3M PTB-GFP, PNC prevalence imaging, 16 h; hits give low values; activity change (PNC), negative = inhibition, % at 10 µM; 140,000 tested, 3.1% active;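 active means readout at or below -70, meaning at least 70% loss of cells showing the perinucleolar compartment, a nuclear body marking cancer cells; inconclusive means readout between -30 and a set limit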;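 further: plate controls were DMSO wells for no effect and camptothecin positive control wells for full effect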
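Compounds are pinned in duplicate onto adhered PC3M cells stably expressing GFP-tagged PTB and incubated 16 h at 37 C. Cells are then fixed, nuclei stained with Hoechst, and PNC-positive cells counted.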
Lamin A splicing: qHTS Assay for Modulators of Lamin A Splicing. HeLa LMNA splicing GFP/RFP minigene ratio, 48 h. Potency, µM (top dose mostly 46.1 µM), for the others: top-dose ratio change, negative = inhibition, most hits filed as inhibitors. 200,000 tested, 0.01% active; active means well fitted inhibition curve with a large enough effect in the signal ratio, with a control signal flat, not every such curve was filed as active; inconclusive means small, poorly fitted or top-dose-only effect, or effect the other way, or a change in a side signal; the % refers to the signal ratio; further: potency means the concentration at half of the fitted maximal effect
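S3 HeLa stable clones carrying a lamin A-EGFP splicing minigene plus DsRed2 were seeded at 600 cells/well in Opti-MEM with 2% FBS, pin-dosed and incubated 48 h at 37°C. Acumen cytometry (488 nm) gave the GFP/RFP total-intensity ratio.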
ALOX12 inhib: qHTS Assay for Inhibitors of 12-hLO (12-human lipoxygenase); Polyunsaturated fatty acid lipoxygenase ALOX12 (Homo sapiens), P18054; purified 12-hLO, xylenol orange hydroperoxide absorbance; Potency, µM (doses to about 57.1 µM), without a hit: top-dose activity change, negative = inhibition, usual class: inhibitors; 150,000 tested, 0.12% active; active means well fitted inhibition curve with a large enough effect; inconclusive means small, poorly fitted or top-dose-only effect; further: potency means the concentration at half of the fitted maximal effect; nearly all actives have a fitted effect of over 55% in size
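Xylenol orange chromogenic assay: hydroperoxide from 12hLO oxidises Fe(II), giving red-shifted Fe(III)-XO absorbance. Conditions: 150 nM enzyme, 40 uM arachidonic acid, 25 mM Hepes pH 7.0, 0.01% Triton X-100, 30 min, room temperature.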
ALDH1A1 block: qHTS Assay for Inhibitors of Aldehyde Dehydrogenase 1 (ALDH1A1); Aldehyde dehydrogenase 1A1 (Homo sapiens), P00352; Purified ALDH1A1, NADH fluorescence, propionaldehyde substrate; Potency, µM (titrated, usually from 75.3 µM), inactives show top-dose activity, negative = inhibition, usual class: inhibitors; 220,000 tested, 7.3% active; AID 1030, 2008;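 further: potency means the concentration at half of the fitted maximal effect; plate controls were no enzyme wells and a reference inhibitor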
Target sequence (P00352 whole entry, looked up): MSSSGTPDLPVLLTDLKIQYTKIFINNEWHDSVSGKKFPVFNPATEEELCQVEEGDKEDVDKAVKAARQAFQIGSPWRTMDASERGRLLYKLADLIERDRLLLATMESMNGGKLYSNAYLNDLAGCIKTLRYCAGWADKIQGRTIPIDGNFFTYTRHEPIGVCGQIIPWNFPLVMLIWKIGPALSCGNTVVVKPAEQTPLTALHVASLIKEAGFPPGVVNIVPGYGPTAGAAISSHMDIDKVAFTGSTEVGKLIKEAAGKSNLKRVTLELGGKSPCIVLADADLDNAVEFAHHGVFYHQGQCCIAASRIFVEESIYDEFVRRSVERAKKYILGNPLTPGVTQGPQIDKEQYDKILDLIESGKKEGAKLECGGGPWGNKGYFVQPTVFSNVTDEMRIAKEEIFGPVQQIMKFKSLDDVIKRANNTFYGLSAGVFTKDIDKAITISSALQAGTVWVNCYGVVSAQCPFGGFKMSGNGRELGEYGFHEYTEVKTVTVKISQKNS
HPGD block: qHTS Assay for Inhibitors of HPGD (15-Hydroxyprostaglandin Dehydrogenase) | 15-hydroxyprostaglandin dehydrogenase [NAD(+)] (Homo sapiens), P15428 | purified HPGD, NADH fluorescence kinetic, PGE2 substrate | Potency, µM, for the others: top-dose activity change, negative = inhibition, most hits filed as inhibitors | 150,000 tested, 4.3% active | AID 894, 2007; further: potency means the concentration at half of the fitted maximal effect
Target sequence (P15428 whole entry, looked up): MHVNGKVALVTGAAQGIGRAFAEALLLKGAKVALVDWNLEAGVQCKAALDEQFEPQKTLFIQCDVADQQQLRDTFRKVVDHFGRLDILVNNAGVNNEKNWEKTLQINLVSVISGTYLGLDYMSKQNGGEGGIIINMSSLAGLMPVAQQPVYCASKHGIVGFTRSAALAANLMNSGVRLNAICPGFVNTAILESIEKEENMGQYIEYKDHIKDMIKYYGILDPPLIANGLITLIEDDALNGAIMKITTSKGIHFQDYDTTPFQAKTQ
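NADH formation kinetics: reaction with 30 uM PGE2 and 1 mM NAD+ (final), 20 nM enzyme, Tris-HCl pH 8 with Tween 20, after 15 min compound preincubation at room temperature. Fluorescence change, last versus first of five reads.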
The depositor's hits bear a star; ? = inconclusive; / = no result shown; [ ] = another dose, or the depositor's remark. Most compounds without a hit are left out; they make up all but 10% or so of the library. Unless noted, the call rests on the fitted dose curve; in most records, active means well fitted inhibition curve with a large enough effect (not every such curve was filed as active); inconclusive means small, poorly fitted or top-dose-only effect, or another doubt; inactive means no such curve, though single readings can be large or run the other way. Unless noted, on the % scale 0 is the no-effect control and ±100 the full control effect.

SMILES | PNC inhibitor | Lamin A splicing | ALOX12 inhib | ALDH1A1 block | HPGD block
CC(C)(C)c1cc(CN(CCO)CCO)cc(C(C)(C)C)c1O | ? | 1.5% | -27.0% | 2.51µM* | 25.1µM*
O=C(NC1CC2CCC(C1)N2Cc1nnnn1Cc1ccco1)NC12CC3CC(CC(C3)C1)C2 (centres undefined) | -23.1 | ? | -4.5% | 7.94µM* | 21.0%
Cc1ccccc1-c1nccc(NCc2cccs2)n1 | / | -2.5% | / | ? | /
Cc1cc(O)c(C(C)C)cc1NS(=O)(=O)c1ccccc1 | ? | -18.4% | -2.1% | 14.1µM* | -8.1%
CCCN1CCC(=NNC(=O)c2ccc(Br)o2)CC1 | 10.2 | 8.0% | 3.9% | 12.6µM* | -6.0%
O=C(NNc1ccc([N+](=O)[O-])cc1[N+](=O)[O-])C1C2CCCCC21 (centres undefined) | ? | ? | -4.0% | -4.5% | -7.9%
COc1ccc(/C=N/NC(=O)c2ccc(=O)n(C)c2)cc1OC | / | / | / | -6.9% | /
CC(=O)N(CCC(c1ccccc1)c1ccco1)Cc1cccs1 (centres undefined) | -7.1 | 22.2% | -0.4% | 1.41µM* | 28.2µM*
CCOc1ccc2nc(NC(=O)c3cccnc3)sc2c1 | -108.4* | 13.0% | 3.9% | 8.8% | -15.3%
COCCN1C(=O)c2ccc(C(=O)Nc3nccs3)cc2C1=O | -111.0* | -2.5% | -4.3% | ? | -9.5%
COc1cc(C(=O)NC(=S)Nc2cccc(-c3cc4ccccc4oc3=O)c2)cc(OC)c1OC | -19.3 | -4.1% | ? | 14.1µM* | -6.0%
COc1ccc2nc(SCC(=O)Nc3c(C)cccc3C)[nH]c2c1 | -22.4 | 0.8% | -4.2% | ? | -17.3%
N#Cc1cc2c(nc1SCC(=O)N1CCCCC1)CCCC2 | 68.3 | 7.0% | 0.5% | ? | -29.1%
Cc1ccc(CN2CCCn3nc(C(=O)NC(C)C)cc3C2=O)cc1 | / | -12.8%[46 µM] | / | / | /
Cc1ccc(N(CCC#N)C(=O)CSc2ccc3c(c2)OCCO3)cc1 | -0.8 | 7.4% | 1.9% | ? | -11.2%
COc1cccc(-n2c(SCC(=O)Nc3ccc4c(c3)OCO4)nc3c([nH]c4ccccc43)c2=O)c1 | / | 9.2%[46 µM] | / | / | /
N[C@H](CCCC(=O)O)C(=O)O | / | / | -4.7% | / | /
O=C(CSc1nnnn1-c1ccc(O)cc1)Nc1cccc(S(=O)(=O)N2CCCC2)c1 | -21.1 | ? | -2.1% | -1.4% | -6.1%
O=C(c1cc2c(cc1Br)OCCCO2)N1CCCCC1 | 30.4 | 2.8% | 0.1% | 9.2% | 2.24µM*
CC(=O)N[C@@H](C(=O)O)C(C)(C)SN=O | / | / | -3.5% | -11.8% | -14.6%
CCc1ccccc1NC(=O)CSc1ncc(S(=O)(=O)c2ccc(C(C)C)cc2)c(N)n1 | / | 9.5%[46 µM] | / | / | /
COc1ccc(N(C)S(=O)(=O)c2cccc(C(=O)OC(C(=O)Nc3cc(C)cc(C)c3)c3ccccc3)c2)cc1 (centres undefined) | -102.3* | ? | -0.8% | 8.2% | -3.3%
CCOC(=O)/C(C(=O)Nc1ccccc1Cl)=C1/NC(C)(C)Cc2ccccc21 | 20.2 | -12.3% | -5.3% | 14.1µM* | -25.6%
Cc1cnc(C(=O)OCC(=O)N2c3ccccc3NC(=O)C2(C)C)cn1 | ? | -3.9% | -1.0% | 6.6% | -7.4%
CCc1c(C)nc(Nc2nc(C)c3cc(OC)ccc3n2)[nH]c1=O | ? | ? | -7.7% | ? | /
SMILES | PNC inhibitor | Lamin A splicing | ALOX12 inhib | ALDH1A1 block | HPGD block
CC(=O)N1CCc2cc(CNC(=O)Nc3ccccc3C(F)(F)F)ccc21 | / | 6.7%[46 µM] | / | / | /
Cc1ccc(SCC(=O)Nc2cc([N+](=O)[O-])ccc2O)cc1 | / | 4.6%[46 µM] | / | ? | /
Cc1nn(-c2ccccc2)c(N)c1C1(O)C(=O)N(C(C)C)c2ccccc21 (centres undefined) | ? | -2.9% | -1.3% | ? | -2.3%
Cc1ccc(C)c(NC(=O)c2cc(-c3cccnc3)nc3ccccc23)c1 | / | ? | / | 4.7% | /
Cc1c(NC2=C(Cl)C(=O)N(c3ccccc3Cl)C2=O)c(=O)n(-c2ccccc2)n1C | 16.6 | -3.3% | -9.6% | 35.5µM* | -7.6%
CC1=C([N+](=O)[O-])C(c2ccccc2)C2=C(N1)c1ccccc1C2=O (centres undefined) | ? | 10.4% | -4.7% | ? | 22.4µM*
CCN1C(=O)/C(=C/N2CC(C)CC(C)C2)SC1=S (centres undefined) | -88.8* | 4.7% | 5.1% | ? | -5.5%
COc1cc(/C=C/C(=O)N2CCCN(C(=O)/C=C/c3cc(OC)c(OC)c(OC)c3)CC2)cc(OC)c1OC | / | -2.4%[46 µM] | / | -10.8% | /
O=C(NCCCNCc1ccccc1)c1ccncc1 | 0.5 | 9.5% | 1.6% | 2µM* | 1.8%
O=C1CC(NNc2ccccc2)C(=O)N1c1ccccc1 (centres undefined) | 12.0 | -3.4% | -9.8% | 17.8µM* | -9.7%
CCCN1C(=O)c2ccc(C(=O)NCc3ccco3)cc2C1=O | 60.7 | 5.2% | -3.9% | 6.31µM* | -8.5%
C[C@H](O)[C@@H]1C(=O)N2C(C(=O)O)=C(SCCN=CN)C[C@@H]12 | / | ? | -3.6%[25.6 µM] | -2.1%[20.9 µM] | -9.9%
CC(C)CCNc1nc(N)c([N+](=O)[O-])c(NCC2CCCO2)n1 (centres undefined) | 45.6 | ? | -7.0% | 11.2µM* | -18.6%
CCS(=O)(=O)N1CC(=O)N(c2ccc(Cl)cc2)C(C)(C(=O)NC2CCCCC2)C1 (centres undefined) | / | 0.9%[46 µM] | / | / | /
CN1CCc2nc(SCC(=O)Nc3cccc(F)c3)c(C#N)c(-c3cccs3)c2C1 | 13.8 | -6.9% | -3.3% | 8.91µM* | -24.7%
COc1ccc(-c2ccc(C(=S)N3CCN(C(C)=O)CC3)o2)cc1 | ? | 11.6% | -11.8% | 11.2µM* | 11.2µM*
Cc1nn(-c2ccccc2)c(Cl)c1C(=O)NCC(C)C | -20.3 | -1.6% | -2.2% | 10.7% | 10µM*
N#Cc1c(-c2ccco2)nc(SCC(=O)Nc2cccc(Cl)c2)[nH]c1=O | 9.4 | -4.9% | -13.4% | ? | 17.8µM*
Cc1ccc2c(c1)Oc1ccccc1C=C2C(=O)O | / | ? | / | -5.2% | /
CCOc1ccccc1NC(=O)CN1C(=O)CC(c2ccc(C)c(C)c2)=Nc2ccccc21 | / | -4.3%[46 µM] | / | / | /
CCc1c(C)sc(NC(=O)c2cc(-c3ccco3)on2)c1C#N | -26.0 | 6.3% | -8.6% | 28.2µM* | ?
O=[N+]([O-])c1ccc(N/N=C\c2cccnc2)nc1 | / | / | / | -9.3% | /
CN1CCN(c2ncc3ncc(=O)n(-c4ccccc4)c3n2)CC1 | / | 7.4% | / | ? | /

Assay outcomes (PubChem BioAssay)
